Sampled rows, rich in hits. Any-hit rate of the full collection: about 7.4%.
SMN2 splice up – increases expression of the SMN2 splice variant; HEK293 SMN2-luciferase splicing reporter, luminescence, 30-36 h; Potency, µM (highest dose often 46.1 µM), usual class: activators; actives 2.8% (n = 210,000); AID 1458; further: nearly all actives have a fitted effect of over 55% in size
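HEK293 cells carry an SMN2 minigene-luciferase reporter in which exon 7 inclusion puts luciferase in frame. Cells were seeded at 2000 cells/well, attached for 10-12 hours, then exposed to compounds for 30-36 hours at 37C before ONE-Glo luminescence.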
FLuc counter – inhibits or activates purified firefly luciferase, miR-21 counter-screen. purified FLuc, Km substrates, luminescence inhibition. Potency, µM (highest dose often 57.5 µM), hits mostly inhibitors. actives 6.9% (n = 360,000); further: nearly all actives have a fitted effect of over 55% in size
Target sequence (P08659 whole entry, looked up): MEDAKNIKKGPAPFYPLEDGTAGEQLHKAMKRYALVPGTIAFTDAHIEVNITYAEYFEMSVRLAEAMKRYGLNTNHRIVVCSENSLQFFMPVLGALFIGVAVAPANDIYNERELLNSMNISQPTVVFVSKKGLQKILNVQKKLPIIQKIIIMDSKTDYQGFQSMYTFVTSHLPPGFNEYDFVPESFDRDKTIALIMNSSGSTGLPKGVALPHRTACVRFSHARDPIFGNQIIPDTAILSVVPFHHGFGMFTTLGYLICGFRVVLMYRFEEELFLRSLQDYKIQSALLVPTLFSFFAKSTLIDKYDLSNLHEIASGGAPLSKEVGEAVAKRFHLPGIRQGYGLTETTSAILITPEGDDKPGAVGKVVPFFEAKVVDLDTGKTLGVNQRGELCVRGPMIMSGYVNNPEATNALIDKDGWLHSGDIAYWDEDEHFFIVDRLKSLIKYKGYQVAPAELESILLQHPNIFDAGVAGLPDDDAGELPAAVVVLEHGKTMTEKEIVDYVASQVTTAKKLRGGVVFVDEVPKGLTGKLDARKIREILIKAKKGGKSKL
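Purified P. pyralis luciferase (10nM final) with 10uM D-luciferin and 10uM ATP (Km levels) in 50mM Tris acetate pH 7.5, 10mM Mg acetate, 0.01% Tween-20, 0.05% BSA; qHTS 6-point titration, ~60 µM downward; luminescence read.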
NPC1 promoter act – activators of NPC1 promoter; Huh7 NPC1 promoter luciferase reporter, 24 h; Potency, µM (highest dose often 9.22 µM), actives largely listed as activators; actives 2.4% (n = 320,000); further: nearly all actives have a fitted effect of over 60% in size
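In 1536-well qHTS, Huh7 cells harboring an NPC1 promoter–luciferase construct received compound for 24 h; activation was quantified by luminescence following luciferase reagent addition.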
ELG1 genotox – inducers of genotoxicity in HEK293T ELG1-luciferase cells | AID 504466 | actives 1.3% (n = 330,000) | HEK293T ELG1-luciferase reporter, luminescence, 16 h | Potency, µM (series often up to 46 µM), most hits filed as activators; further: nearly all actives have a fitted effect of over 60% in size
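HEK293T cells expressing luciferase-tagged ELG1 were exposed to compound or DMSO vehicle for 16 hr at 37 °C and 5% CO2. Luciferase activity was then measured with ONE-Glo after 30 min at room temperature.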
Rab9 prom act – activates the Rab9 promoter | Huh7 Rab9 promoter-luciferase reporter, luminescence, 24 h | Potency, µM (top dose mostly 9.22 µM), most hits filed as activators | actives 2.8% (n = 320,000) | AID 485297; further: nearly all actives have a fitted effect of over 60% in size
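Using Huh7 cells stably transfected with Rab9 promoter–luciferase, compounds were incubated 24 h at 37 °C, 5% CO2; luciferase luminescence was read 10 min after reagent addition.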
Luc counter – Kinase-Glo luciferase inhibition (counter-screen); Q27757; Kinase-Glo luciferase, ATP luminescence, 8 min; Potency, µM (top dose mostly 38.3 µM), hits mostly inhibitors; actives 0.28% (n = 200,000); AID 1379; further: nearly all actives have a fitted effect of over 60% in size
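Compounds were added to a substrate mix at pH 7.2 (50 mM imidazole, 10 uM ATP, within the enzyme's linear range), followed by Kinase-Glo detection reagent; luminescence was measured after 8 minutes at ambient temperature.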
Numbers stand for hits; 0 = inactive; ? = inconclusive; - = not tested or not shown; [ ] = remark or other dose. The call rests on the fitted dose curve; in most records, active means well fitted curve in the direction sought with a large enough effect; inconclusive means small, poorly fitted or top-dose-only effect, or another doubt; inactive means no such curve, though single readings can be large; an effect the other way counts as inactive or inconclusive.

SMILES	SMN2 splice up	FLuc counter	NPC1 promoter act	ELG1 genotox	Rab9 prom act	Luc counter
CCOC(=O)c1cc2c(=O)n3ccccc3nc2n(C(C)C)c1=NC(=O)c1cc2ccccc2o1	0	0	-	-	-	-
Nc1nc(CN2CCN(Cc3ccccc3)CC2)nc(Nc2ccccc2)n1	0	0	0	0	0	0
CCOc1ccc(C2C(=O)N(C3CCCCCC3)CC(=O)N2Cc2ccc(C)cc2)cc1OC (stereo not given)	-	0	-	-	-	-
Cc1cccc(CC(=O)Nc2ccc3nc(N4CCC(C)CC4)cc(C)c3c2)c1	0	0	-	-	-	-
CC(=O)Oc1ccc(-c2nc3ccccc3c(=O)o2)cc1	-	9.5µM	0	0	0	-
Cc1ccc(NCc2cccn2-c2nnc(N3CCC(C(=O)NCc4ccc(F)cc4)CC3)s2)cc1	0	0	-	-	-	-
O=C(c1c[nH]c2ccccc12)N1CCN(c2ccccc2)CC1	0	0	0	0	0	0
C=CCOC(=O)/C(=C/c1cccc2ccccc12)NC(=O)c1ccccc1	?	19µM	0	0	0	0
Cc1ccc(-c2nc(N=Nc3ccc(O)cc3)n[nH]2)cc1	25µM	8.5µM	0	0	0	0
O=C(c1ccc2c(c1)N(Cc1ccccc1)C(=O)c1ccccc1S2(=O)=O)N1CCc2ccccc21	0	0	-	-	-	-
CCc1cc2c(=O)c(-c3cscn3)coc2cc1O	0	?	0	13µM	0	0
CCN(CC)S(=O)(=O)c1cccc(-c2nnc(SCc3nc4ccccc4s3)o2)c1	0	15µM	0	0	?	0
COc1ccc2c(c1)OC/C(=C\c1ccc(OC)c(O)c1)C2=O	0	-	-	-	-	0
Nc1cccc(-c2cn3cc(C(F)(F)F)cc(Cl)c3n2)c1	7.9µM	1.9µM	1µM	?	1.6µM	0
C=CCn1c(-c2cccs2)nc2nc3ccccc3nc21	2.82µM	19µM	0	?	0	0
Cc1ccc(/C=N/NC(=O)c2cc(-c3ccc(C)o3)[nH]n2)cc1	-	?	0	0	0	-
Cc1ccc(CCNC(=O)Cn2ncc3c([nH]c4ccc(C)cc43)c2=O)cc1	-	0	-	-	-	-
Nc1c(C(=O)O)ccc2c1C(=O)c1ccccc1C2=O	0	19µM	0	0	0	0
O=c1n(-c2ccc(Br)cc2)cnn1-c1ncccc1[N+](=O)[O-]	13µM	17µM	?	?	2µM	0
COc1ccc2c(c1)O[C@@H](c1cccc(C(F)(F)F)c1)[C@H](OC(=O)N[C@H](C)C1CCCCC1)C2=O	0	-	-	-	-	0
CCOc1ccccc1NC(=O)c1ccc(F)c(S(=O)(=O)N2CCN(c3ccc(F)cc3)CC2)c1	-	0	-	-	-	-
COc1ccccc1NC(=O)c1sc2nc(-c3cc4cc(Cl)ccc4oc3=O)[nH]c(=O)c2c1C	-	0	-	-	-	-
O=[N+]([O-])c1cccc(-c2nnc(-c3ccccc3F)o2)c1	-	12µM	2.5µM	?	2µM	-
COc1ccc(/C=C/C(=O)c2ccc3c(c2)OCO3)c(OC)c1	16µM	2.1µM	3.2µM	5.8µM	2.8µM	?
Cc1cccc(NC(=S)Nc2ccccn2)c1	-	?	0	0	?	-
SMILES	SMN2 splice up	FLuc counter	NPC1 promoter act	ELG1 genotox	Rab9 prom act	Luc counter
NS(=O)(=O)c1ccc(-c2ccc(/C=N/NC(=O)c3ccc([N+](=O)[O-])cc3)o2)cc1	-	0	0	0	0	-
C(=N\Nc1nc2ccccc2s1)/c1ccco1	1.6µM	1.2µM	2.2µM	?	1.3µM	0
CCn1c(SCC(=O)c2ccccc2)nnc1-c1cccs1	0	9.5µM	?	?	?	0
Cc1cc(C)nc(SCc2csc(-c3ccccc3)n2)n1	5.01µM	3.38µM	2.51µM	4.61µM	1.41µM	0
Cc1ccc(SCc2ccc(C(=O)Nc3nccs3)o2)cc1	-	15µM	?	0	?	-
COc1ccc(-c2cc3ccccc3oc2=O)cc1NC(=O)c1ccc(Br)o1	3.2µM	0	?	?	?	0
Cc1cc(C(=O)COC(=O)c2cccn2C)c(C)n1Cc1ccco1	?	0.6µM	0.79µM	0.41µM	0.63µM	0
COc1ccc(Br)cc1CNC(=O)c1cnc2sc(N3CCC(C)CC3)nn2c1=O	-	0	-	-	-	-
CCCn1c(-c2ccc(F)cc2)nc2c(NCC(C)(C)CN(C)C)nc(C)nc21	0	-	-	-	-	0
CCCCN(c1ccccc1)c1ncnc2c1cnn2-c1ccc(Cl)cc1	-	13µM	-	-	-	-
Cc1ccnc(NS(=O)(=O)c2ccc(NC(=O)CSc3nc(-c4ccccc4)cc(=O)[nH]3)cc2)n1	0	13µM	0	0	0	0
O=C(c1ccco1)N1CCN(C(=O)c2ccc(-c3ccccc3Cl)o2)CC1	-	9.53µM	?	0	2.82µM	-
[O-][N+](CCO)(CCO)c1ncnc2nc[nH]c12	0[9.22 µM]	-	-	-	-	0[7.66 µM]
O=C(NN=C1CCCCCC1)c1cc2ccccc2cc1O	-	17µM	0	0	0	-
Cc1cc(C)c2oc(C(=O)Nc3c(C(=O)c4ccccc4)oc4ccccc34)cc(=O)c2c1	0	0	-	-	-	-
Cc1ccc2cc(CCNC(=O)c3cccs3)c(=O)[nH]c2c1C	10µM	5.4µM	2.8µM	?	2.8µM	0
COc1ccc(CCNC(=O)c2cc3c(=O)n4cccc(C)c4nc3n2C)cc1	-	0	-	-	-	-
N#CCCN1CCN(C(=S)c2ccc(-c3ccc(Cl)cc3)o2)CC1	0	21µM	0	?	0	0
CCn1c(=O)n(-c2ccc3c(c2)OCO3)c2nc(-c3cc(OC)ccc3OC)nc(C(N)=O)c21	0	0	-	-	-	-
COc1ccc(Cc2nc(-c3cccs3)no2)cc1	?	15µM	?	?	?	0
COc1ccc(OC)c(-c2noc(CSc3nnc(-c4ccccc4)n3-c3ccccc3)n2)c1	0	0	-	-	-	-
Cc1ccc(-c2noc(-c3ccccc3C(=O)NCc3ccco3)n2)cc1	-	5.4µM	0	0	0	-
Cc1ccc(NC(=S)NC(=O)c2sc3ccccc3c2Cl)c(C(=O)O)c1	0	27µM	0	0	0	0
CC[C@H]1C2=C3C(CC[C@H]4C(OCc5ccc(F)cc5C(F)(F)F)OC[C@](C)([C@@H]34)N(C(=O)OC(C)(C)C)C2)C2COC(=O)OCC21 (stereo not given in full)	0	-	-	-	-	0
Oc1c(C=Nc2ccccc2)sc2ccccc12	-	0	0	0	0	0
SMILES	SMN2 splice up	FLuc counter	NPC1 promoter act	ELG1 genotox	Rab9 prom act	Luc counter
COc1ccc2nc(N3C(=O)CC(C(C)c4ccccc4)C3=O)sc2c1 (stereo not given)	-	21µM	0	0	0	-
CCOc1ccc(NC(=O)c2csc3c2CCCC3)cc1	11µM	2.7µM	2.2µM	?	3.5µM	0
C=CCN1c2ccccc2[C@]23C[C@@H](C(=O)OC)N(S(=O)(=O)c4ccc(C)cc4)C2=NC(C(=O)OC)=C(C(=O)OC)[C@H]13	?	-	-	-	-	0[7.66 µM]
Clc1ccc(CSCc2ccc(Cl)cc2Cl)c(Cl)c1	0[9.22 µM]	-	-	-	-	0[7.66 µM]
CCOc1ccc2nc(SCC(=O)Nc3cc(C)on3)c(C)cc2c1	-	0	0	0	0	-
CN1c2ccccc2C(C)(C)C12C=Nc1c(ccc3ccccc13)O2 (stereo not given)	0	15.1µM	0	0	0	0
COc1nc(-c2ccc(C)cc2)ccc1-c1noc(-c2ccccc2Br)n1	0	?	-	-	-	-
CC(C)Oc1ccc(C(=O)NNC(=O)c2ccccc2C(=O)O)cc1	0	21µM	0	0	0	0
